# KB-3-1 cytotox = kills parental KB-3-1 adenocarcinoma cells | KB-3-1 viability, CellTiter-Glo ATP luminescence, 72 h | Potency, µM (titrated, usually from 46.1 µM), hits mostly cytotoxic | 400,000 tested, 1.4% active | AID 1347075; also: % is scaled to controls: 0 for no effect and ±100 for the full control effect; nearly all actives have a fitted effect of over 60% in size
#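 Here the drug-naive KB-3-1 line serves as comparator for MDR sub-line selectivity; cells received compound titrations, 72 h at 37 °C, then CellTiter-Glo readout.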
# SW480 rereplic = inducers of DNA re-replication in SW480 colon cancer cells; SW480 DNA re-replication, Hoechst DNA content imaging, 48 h; Potency, µM (highest dose often 46.1 µM), for the others: at the top dose re-replication activation, hits mostly activators; 340,000 tested, 1.8% active; AID 624297; also: % of control where 0% means no effect; nearly all actives have a fitted effect of over 55% in size
#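 Image-based read-out: total Hoechst fluorescence of nuclei (405 nm excitation, 500-530 nm emission), with hits raising the fraction of high-intensity nuclei. SW480 colon cells incubated 48 hr with compounds at 37 C.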
# MCF10A rereplic = DNA re-replication induction in MCF 10a cells. MCF 10A DNA re-replication, Hoechst nuclear intensity, 48 h. Potency, µM (highest dose often 46.1 µM), inactives show at the top dose activity, positive = re-replication, hits mostly activators. 350,000 tested, 2.9% active; also: % of control where 0% means no effect; nearly all actives have a fitted effect of over 50% in size
# KB-V1 MDR tox = KB-V1 MDR subline cytotoxicity | AID 1347076 | 400,000 tested, 3.4% active | Potency, µM (titrated, usually from 46.1 µM), hits mostly cytotoxic | KB-V1 MDR cells viability, CellTiter-Glo, 72 h; also: % is scaled to controls: 0 for no effect and ±100 for the full control effect; nearly all actives have a fitted effect of over 60% in size
#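 Drug-selected KB-V1 cells, grown in DMEM lacking phenol red with 10% FBS, receive compound titrations; after three days at 37 degrees C, surviving cell ATP is quantified by CellTiter-Glo luminescence and responses normalized and curve-fitted.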
# ELG1 repair inh = blocks ELG1-dependent DNA repair in HEK293T cells; 330,000 tested, 2.3% active; Potency, µM (series often up to 46.1 µM), for the others: at the top dose activity change, negative = inhibition, hits mostly inhibitors; AID 504467; HEK293T ELG1-luciferase reporter, luminescence, 16 h; DNA damage induced by 5-fluorouridine; also: % is scaled to controls: 0 for no effect and ±100 for the full control effect; nearly all actives have a fitted effect of over 55% in size
#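 Step one: seed 2,000 cells per well. Step two: pin-transfer compound or DMSO alongside 5-fluorouridine. Step three: incubate 16 hr, 37 °C, 5% CO2. Step four: add ONE-Glo, wait 30 min, read luminescence.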
# * hit, by the source's call; i = inactive; ? = inconclusive; . = no result given. Compounds with a hit are over-represented: about 8.2% of the library has one in this group of screens. Calls follow the shape of the dose curve; as a rule, active = well fitted curve in the direction sought with a large enough effect; inconclusive = small, poorly fitted or top-dose-only effect, or another doubt; inactive = no such curve, though single readings can be large; an effect the other way counts as inactive or inconclusive. Potency is read from the fitted curve at half-maximal effect.
SMILES,KB-3-1 cytotox,SW480 rereplic,MCF10A rereplic,KB-V1 MDR tox,ELG1 repair inh
Oc1ccc(C(=S)N2CCCCC2)cc1Cl,i,3%,15%,18µM*,-28%
Cc1cc(C)nc(Sc2ccc3nnc(C(F)(F)C(F)(F)C(F)(F)F)n3n2)n1,i,15µM*,?,i,-1%
Cc1ccc2nc3c(cc2c1)c(C)nn3-c1ccccc1,i,7.3µM*,?,i,7%
CNC(=S)/N=C/NOCc1ccc(Cl)cc1Cl,?,4%,10%,?,12µM*
CCc1nc(C)cn1S(=O)(=O)c1cc(F)ccc1OC,i,-3%,-11%,i,0%
O=C(OCc1ccccc1)N1C=CC2CC1c1c(Cl)cccc12 (stereo not drawn),i,13%,23µM*,i,.
O=C(Nc1c(-c2ccccc2)[nH][nH]c1=O)c1ccco1,i,.,.,i,.
COc1cccc(N2CCN(Cc3nnc(-c4ccc5c(c4)OCO5)o3)CC2)c1,i,.,.,i,.
C[C@@H]1CN([C@H](C)CO)C(=O)c2cc(NC(=O)Nc3ccc(C(F)(F)F)cc3)ccc2O[C@H]1CN(C)Cc1ccc(Cl)c(Cl)c1,?,28%,?,?,?
CC(=O)NC(c1cccs1)c1cc(F)c2cccnc2c1O (stereo not drawn),10µM*,?,-18%,i,?
CCN(c1ccccc1)S(=O)(=O)c1ccc(NC(=O)c2cc(=O)c3cc(C)c(C)cc3o2)cc1,i,.,.,i,.
O=C(Cc1ccccc1[N+](=O)[O-])N1CCN(c2ccc(F)cc2)CC1,i,12µM*,9%,?,0%
CC(C)NC(=O)c1[nH]nc2c1CCc1ccccc1-2,i,?,6%,i,?
Cc1ccc(/C(=N\O)c2oc3c(C)c4oc(=O)cc(C)c4cc3c2C)cc1,?,28%,?,?,21µM*
Cc1c(CN(C)C)c2c(n1Cc1ccccc1)C(=O)c1ccc(Br)cc1-2,?,?,?,23µM*,-19%
CCN(CC(=O)Nc1c(F)cccc1F)C(=O)C1CCN(c2ncnc3sc(C)c(C)c23)CC1,i,3%,17%,13µM*,?
C/C(=N\NC(=S)Nc1ccc(F)cc1)c1ccc2c(c1)OCCO2,?,?,5.8µM*,12µM*,9%
Cc1ccsc1C(=O)N/N=C/c1ccc2c(c1)OCO2,?,-20%,22%,18µM*,?
CCOC(=O)c1ccc(NC(=O)Nc2ccon2)cc1,0.58µM*,?,1.3µM*,?,?
O=C(O)CN1CCN(c2ncc(C(F)(F)F)cc2Cl)CC1,i,19%,3%,i,-18%
COc1ccc(C(=O)NCCNc2nc3c(C)cccc3cc2C#N)cc1OC,?,2.6µM*,0.58µM*,i,?
Cc1ccc(C(=O)N2CCN(c3ccc(NC(=S)NC(=O)Cc4ccccc4)cc3)CC2)cc1,i,-3%,?,i,0%
Cc1ccc(N2CCN(C(=O)c3cccc([N+](=O)[O-])c3)CC2)cc1Cl,i,-15%,-6%,i,?
CC(C)NC(=O)CCCc1ccccc1,i,-5%,12%,i,?
O=c1[nH]c2ccccc2nc1-c1nnnn1Cc1ccccc1,i,.,.,i,.
SMILES,KB-3-1 cytotox,SW480 rereplic,MCF10A rereplic,KB-V1 MDR tox,ELG1 repair inh
CCOC(=O)c1c(NC(=O)CSc2nnc(C)s2)sc2c1CCC(C)C2 (stereo not drawn),i,1%,?,10µM*,-26%
COc1cc(OC)c(C2Nc3ccccc3-c3nnc(SCc4ccccc4)nc3O2)cc1OC (stereo not drawn),i,.,.,i,.
COc1ccc(/C=C2\CC/C(=C\c3ccc(OC)c(OC)c3)C2=O)cc1OC,18µM*,?,?,?,?
COc1ccc(S(=O)(=O)N2CCN(C(=O)c3c(C)nn(-c4ccccc4)c3C)CC2)cc1,i,-2%,5%,13µM*,-7%
Cc1cc(C(=O)N2CCN(Cc3ccc4c(c3)OCO4)CC2)cs1,i,-6%,?,15µM*,?
COc1ccc2c(c1)C(=O)N1[C@H]3c4cc(C)ccc4OC[C@@H]3[C@H](c3ccccc3)[C@]1(C)C(=O)N2,?,?,15µM*,?,?
Cc1ccc(-c2cc(C(F)F)nc(S(C)(=O)=O)n2)cc1,?,?,4.1µM*,?,?
c1cc(Nc2ncnc3sccc23)cc(-c2nnc3n2CCCCC3)c1,i,0%,-2%,i,23µM*
COc1ccc(N=C2SC(CC(=O)Nc3ccccc3F)C(=O)N2Cc2ccco2)cc1 (stereo not drawn),i,.,4%,i,23µM*
O=C(Nc1ccc(OCc2cc(=O)n3c4c(sc3n2)CCCC4)cc1)c1ccc(F)cc1,i,.,.,i,.
COc1ccc(N=c2nc(-c3ccc(C)cc3)n(-c3ccccc3)s2)cc1,?,.,.,i,.
CCCCCCc1cc2cc(C(=O)Nc3ccccc3)c(=O)oc2cc1O,i,2.1µM*,?,2.3µM*,?
COc1cccc(N2CCN(S(=O)(=O)c3cn(C)c(C)n3)CC2)c1,i,.,.,?,.
CN(C)c1oc(/C=C/c2cccs2)nc1S(=O)(=O)c1ccccc1,i,23µM*,18µM*,i,1%
CCCCNc1nc(Oc2ccc(OCC)nn2)nc(N2CCOCC2)n1,i,.,.,?,.
Cc1cccc(C(=O)OCC(=O)c2c(N)n(CC(C)C)c(=O)n(C)c2=O)c1O,?,22%,-31%,i,?
CC(=O)Oc1ccccc1C(=O)Nc1ccccc1,i,-31%,?,i,.
CCCCCCC[n+]1ccc(/C=C/c2c[nH]c3ccccc23)cc1,0.41µM*,.,.,i,.
O=C(Cc1ccccc1)Nc1ccc(NC(=O)C2CCCCC2)nc1,i,-3%,3%,i,5.2µM*
CCCC[n+]1ccn(-c2nc3ccccc3nc2[N-]S(=O)(=O)c2cccs2)c1,i,16µM*,?,i,21µM*
CCOc1ccc(CCNC(=O)c2nn(C)c3c2CS(=O)(=O)c2ccccc2-3)cc1OCC,?,-5%,5%,?,18µM*
Cc1c(O)ccc(NS(=O)(=O)c2ccccc2)c1C,i,-1%,-2%,i,7%
CCOc1ccc(S(=O)(=O)Nc2cc(Cl)ccc2OC)c2cccnc12,i,.,.,?,.
Cc1ccc(NC(=O)C2CCCN2S(=O)(=O)c2ccc3c(c2)CCCC(=O)N3)cc1C (stereo not drawn),i,.,.,i,.
